Rows were chosen to be rich in hits. Some 4.1% of all compounds tested hit in one or more screens of this group.
ssDAF-12 act = S. stercoralis DAF-12 nuclear receptor activators, primary screen, cell-based, luminescence, HEK293, GRIP1 co-expression, lit1-tk-luc; activation, % at 6.8 µM; Nuclear hormone receptor DAF-12 (Strongyloides stercoralis); HEK293 ssDAF-12/GRIP1 lit1-tk-luc reporter; % of 3 µM dafachronic acid response; actives 1% (n = 370,000);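 active = activation above the mean over all tested compounds plus 3 SD, cut at about 0.9% in these data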;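 also: 0% = DMSO-only wells and 100% = 3 µM delta7-dafachronic acid wells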
DAX1 inh-1 = DAX1 (NR0B1) inhibitors on StAR promoter, primary screen, cell-based, luminescence, SF-1 (NR5A1), full-length DAX-1; HEK293T StAR-luciferase reporter, SF-1/DAX-1 repression relief; inhibition, % at 6.8 µM; AID 652010, 2013; actives 1.1% (n = 370,000);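 active = inhibition above the mean over all tested compounds plus 3 SD, cut at about 3.6% in these data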;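 also: 0% = DAX-1 cells with DMSO and 100% = cells lacking DAX-1 with DMSO; higher inhibition means more luminescence from relief of DAX-1 repression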
hcDAF-12 act = H. contortus DAF-12 nuclear receptor activators, primary screen, cell-based, luminescence, HEK293, lit1-tk-luc reporter | HEK293 hcDAF-12 lit1-tk-luc reporter; 0% DMSO, 100% Δ7-dafachronic acid | activation, % at 6.8 µM | actives 1.4% (n = 370,000) | AID 652067, 2013;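 active = activation above the mean of all tested compounds plus 3 SD, cut at about 5.5% in these data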;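 also: 100% = response to 3 µM Δ7-dafachronic acid high control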
hgDAF12 agonist = H. glycines DAF-12 receptor agonists, primary screen, cell-based, luminescence, HEK293, GAL4 fusion, UAS-luciferase. Nuclear hormone receptor DAF-12 (Heterodera glycines), GAL4 fusion. HEK293 GAL4-hgDAF12 UAS-luciferase reporter, agonist luminescence; normalized to butyrate control. activation, % at 6.8 µM. actives 1.8% (n = 370,000). AID 687014, 2013;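 active = activation above a cutoff set at the mean of all screened compounds plus 3 SD, cut at about 10% in these data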;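 also: 0% = DMSO wells and 100% = sodium butyrate wells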
DAX1 inh-2 = DAX1 (NR0B1) inhibitors, primary screen, cell-based, HEK293, Gal4-DAX1, luciferase luminescence; actives 0.99% (n = 340,000); inhibition, % at 6.75 µM; HEK293 Gal4-DAX1 luciferase reporter; Nuclear receptor subfamily 0 group B member 1 (Homo sapiens), P51843;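 active = inhibition above the mean over all tested compounds plus 3 SD, cut at about 4.2% in these data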;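 also: 0% = DAX1-transfected cells with DMSO and 100% = empty-vector control cells with DMSO; inhibition shows as a rise in luminescence from relieved DAX1 repression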
Target sequence (P51843 207-470 limits assumed): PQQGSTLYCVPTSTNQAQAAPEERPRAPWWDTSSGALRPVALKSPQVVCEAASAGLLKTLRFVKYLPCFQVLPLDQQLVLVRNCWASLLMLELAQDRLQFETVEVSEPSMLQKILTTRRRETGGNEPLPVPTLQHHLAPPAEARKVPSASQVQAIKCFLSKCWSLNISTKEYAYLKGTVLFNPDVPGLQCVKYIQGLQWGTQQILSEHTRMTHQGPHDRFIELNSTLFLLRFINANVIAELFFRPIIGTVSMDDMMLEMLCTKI
LXRb hcDAF ctr = LXR agonists, Gal4 luciferase reporter, confirmation, counter-screen for hcDAF-12 agonist project, cell-based, luminescence, HEK293, H. contortus campaign. shares compounds with hcDAF-12 act. activation, % at 6.8 µM. AID 743027, 2013. 3,400 tested, under 10 active. HEK293 Gal4-LXR tk-luc reporter, 24 h; normalized: DMSO 0%, positive control 100%;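 active = mean percent activation of the reporter above a cutoff set as the average over tested compounds plus their standard deviation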
Target sequence (P55055 whole entry, looked up, the tested form may be a part): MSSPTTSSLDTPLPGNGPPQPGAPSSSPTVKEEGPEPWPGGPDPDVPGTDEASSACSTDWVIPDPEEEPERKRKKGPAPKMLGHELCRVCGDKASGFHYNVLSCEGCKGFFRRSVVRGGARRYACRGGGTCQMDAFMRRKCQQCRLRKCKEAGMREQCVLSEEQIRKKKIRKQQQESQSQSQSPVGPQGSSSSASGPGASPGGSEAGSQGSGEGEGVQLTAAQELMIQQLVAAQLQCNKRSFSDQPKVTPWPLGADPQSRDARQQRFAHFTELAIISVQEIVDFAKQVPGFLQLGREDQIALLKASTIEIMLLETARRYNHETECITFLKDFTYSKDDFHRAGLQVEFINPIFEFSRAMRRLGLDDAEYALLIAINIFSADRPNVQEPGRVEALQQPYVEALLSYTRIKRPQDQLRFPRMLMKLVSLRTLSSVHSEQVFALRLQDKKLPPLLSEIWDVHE
hcDAF12 ag = H. contortus DAF-12 receptor agonists, confirmation, cell-based, luminescence, HEK293, lit1-tk-luc, triplicate. activation, % at 6.8 µM. shares compounds with hcDAF-12 act. actives 61% (n = 3,400). HEK293 hcDAF-12 lit1-tk-luc reporter; % of Δ7-dafachronic acid response;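 active = mean activation across triplicate tests above the threshold derived from the earlier primary screen, cut at about 5.5% in these data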;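 also: 0% = DMSO only wells and 100% = 3 µM Δ7-dafachronic acid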
hgDAF12 conf = H. glycines DAF-12 receptor agonists, confirmation, cell-based, luminescence, HEK293, GAL4-LBD fusion | AID 743050, 2013 | HEK293 GAL4-hgDAF12 luciferase reporter, agonist mode; percent of butyrate response | activation, % at 6.8 µM | actives 80% (n = 3,300) | shares compounds with hgDAF12 agonist;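 active = mean activation over triplicate wells above the hit cutoff derived from the earlier primary screen, cut at about 11% in these data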;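 also: 0% = DMSO low control and 100% = 2 mM sodium butyrate high control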
LXR ag 2 = LXR agonists, Gal4 luciferase reporter, confirmation, counter-screen for hgDAF-12 agonist project, cell-based, luminescence, HEK293, H. glycines campaign; shares compounds with hgDAF12 agonist; AID 743051, 2013; activation, % at 6.8 µM; 24 h; 3,300 tested, under 10 active;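 active = mean activation of the triplicate above a set limit carried over from the primary screen, none filed active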
* hit, by the source's call; nt = no result shown.

SMILES | ssDAF-12 act | DAX1 inh-1 | hcDAF-12 act | hgDAF12 agonist | DAX1 inh-2 | LXRb hcDAF ctr | hcDAF12 ag | hgDAF12 conf | LXR ag 2
O=C(Nc1ncccc1Cl)c1cc2ccccc2o1 | 1 | 2 | 7.3* | 16* | 2 | 1 | 6.2* | 18* | 1
COC(=O)[C@]12C[C@H](CC(=O)N3CCSCC3)C(=O)N(Cc3ccc(Cl)cc3Cl)C1=C[C@H](C(C)C)O[C@@H]2C1CC1 | -1 | 1 | -3 | 2 | nt | nt | nt | nt | nt
COC(=O)[C@]12C[C@H](CC(=O)NCc3cccc(C(F)(F)F)c3)C(=O)N(Cc3ccccc3)C1=C[C@H](COCc1ccccc1)O[C@@H]2C | -1 | -1 | -2 | 5 | nt | nt | nt | nt | nt
COc1ccccc1-c1nc2s/c(=C\c3cccs3)c(=O)n2n1 | 0 | 0 | 2 | 1 | 2 | nt | nt | nt | nt
O=[N+]([O-])c1ccc(NN=C(c2ccccc2)c2ccccc2)nc1 | -1 | 0 | 0 | 2 | 0 | nt | nt | nt | nt
COC(=O)c1ccc(N2CCC(C)CC2)c(N)c1 | 0 | 1 | 2 | 4 | 2 | nt | nt | nt | nt
CCCCCCN1CCS(=O)(=O)N(Cc2ccc(C)cc2)C(C(=O)OC)C1 (stereo not drawn) | -1 | -1 | -2 | -4 | nt | nt | nt | nt | nt
O=C(Nc1ccccc1)Nc1nc2ncccn2c1-c1ccc(C(F)(F)F)cc1 | -1 | -1 | 2 | 5 | nt | nt | nt | nt | nt
O=C(Nc1ccccc1)Nc1cccc2ccccc12 | -1 | 0 | 1 | 3 | 1 | nt | nt | nt | nt
O=C(O)c1ccc(N/N=C/c2cc(Br)cs2)cc1 | 1.0* | 1 | 12* | 6 | -3 | 1 | 9.0* | nt | nt
C(=C\c1nc2ccccc2[nH]1)/c1ccccc1 | 1 | 2 | 7.2* | 14* | -4 | 2 | 8.1* | 18* | 1
Cc1cccc(Nc2nc(-c3ccc(F)c(C)c3)cs2)n1 | 1.2* | 2 | 9.0* | 14* | 5.4* | 1 | 7.7* | 17* | 1
Fc1ccccc1OCCSc1nnnn1-c1ccccc1 | 0 | 3 | 8.1* | 13* | 3 | 1 | 7.7* | 18* | 1
C=CCn1c(Cc2cccs2)nnc1SCC(=O)Nc1cccc2ccccc12 | 0 | -1 | -3 | -1 | nt | nt | nt | nt | nt
CCOC(=O)N1CCN(C(=O)CSc2nc3c([nH]c4ccccc43)c(=O)n2CC)CC1 | 0 | -5 | 8.3* | 1 | 0 | 0 | 1 | nt | nt
CC(NC(=O)c1c(N)[nH]c(C(=O)c2ccc(Cl)cc2)c1-c1ccc(Br)cc1)c1cccc2ccccc12 (stereo not drawn) | -1 | 0 | 0 | -1 | nt | nt | nt | nt | nt
C=CCN1[C@H](C)COc2cc(N3CCSCC3)ccc2S1(=O)=O | -2 | -1 | -2 | 0 | nt | nt | nt | nt | nt
O=C(CNC(=O)c1ccccc1F)NNC(=O)c1ccccc1O | -1 | 0 | -1 | 1 | -1 | nt | nt | nt | nt
c1ccc(CSc2nc3ccccc3[nH]2)cc1 | 1 | 3.8* | 8.6* | 22* | 3 | 1 | 7.4* | 17* | 1
COc1cccc(NC(=O)c2ccc3c(c2)OCO3)c1 | 2.8* | 3 | 7.1* | 14* | 0 | 1 | 8.2* | 17* | 1
Cc1ccc(-n2c(SCc3cccc(F)c3)nnc2-c2cccc(C)c2)cc1 | -2 | -1 | -1 | -1 | nt | nt | nt | nt | nt
COc1ccc(C(=O)O/N=C(\N)c2ccccc2)cc1 | 1.9* | 3 | 8.7* | 14* | 1 | 2 | 6.7* | 18* | 1
CC(=Nc1ccccc1)c1sc2ccccc2c1O | 2.1* | 2 | 20* | 17* | 3 | 2 | 11* | 26* | 2
O=C(O)/C=C\C(=O)Nc1ccccc1C#Cc1ccc(Br)cc1 | 2.1* | 3.8* | 16* | 22* | 3 | 0 | 1 | 16* | 1
Cc1ccc(/C(=N/Nc2ncnc3ccccc23)C(=O)O)cc1 | 1.9* | 3.7* | 17* | 18* | 3 | 0 | 6.3* | 12* | 0
SMILES | ssDAF-12 act | DAX1 inh-1 | hcDAF-12 act | hgDAF12 agonist | DAX1 inh-2 | LXRb hcDAF ctr | hcDAF12 ag | hgDAF12 conf | LXR ag 2
CCOc1ccc(NC(=O)CN(c2ccc(OC)cc2)S(C)(=O)=O)cc1 | -1 | 2 | 2 | 5 | 0 | nt | nt | nt | nt
Cc1c(C(C)(C)C)sc(=NC(=O)c2ccccc2O)n1C | 0 | 1 | 6.9* | 14* | 2 | 2 | 14* | 15* | 1
O=C(Nc1ccc(Cl)cc1)Nc1cccc2nsnc12 | 1.3* | 1 | 12* | 15* | 2 | 1 | 11* | 20* | 1
CC(=O)c1cc2c(C)c(C(=O)c3ccccc3)oc2cc1O | 1.7* | 4.0* | 7.5* | 26* | 1 | 2 | 5.8* | 21* | 1
CCCCc1ccc(NC(=O)CC(C)(C)C)cc1 | 0 | 2 | 7.0* | 13* | -1 | 0 | 4 | nt | nt
CCNc1nc(NCC)n2c(SCC(=O)Nc3ccccc3OC(F)F)nnc2n1 | -1 | 0 | -2 | -2 | 1 | nt | nt | nt | nt
COc1ccc(OCc2cc(C(=O)NC3CCOC(C)(C)C3)no2)c2ccccc12 (stereo not drawn) | 2.1* | 4.1* | 7.9* | 6 | 3 | 0 | 8.0* | nt | nt
CN(CCCOC(=O)c1cc2ccccc2o1)C1CN(Cc2cn(Cc3ccc([N+](=O)[O-])cc3)nn2)S(=O)(=O)C1 (stereo not drawn) | -1 | 0 | 0 | 3 | nt | nt | nt | nt | nt
Cc1cccc(Nc2nc(-c3ccc(F)cc3)cs2)n1 | 2.8* | 3 | 13* | 16* | 9.3* | 2 | 9.6* | 18* | 1
COC(=O)Cn1c(=NC(=O)C2CC2)sc2c(C)cc(C)cc21 | -1 | 0 | -1 | 0 | -1 | nt | nt | nt | nt
